# PubChem BioAssay (Tox21)
# Inconclusive results are not listed. Entries that show only a call come without a potency. The source made the active and inactive calls. The call rests on the fitted dose curve.
# Assays:
# [1] = target: Acetylcholinesterase (Homo sapiens) (UniProt P22303); experiment: Acetylcholinesterase (AChE) small molecule antagonists: colormetric cell-based qHTS assay (AID 1347395); conditions: SH-SY5Y cells AChE activity, colorimetric (Ellman); series mostly up to 115 µM; further: nearly all actives have a fitted effect of over 30% in size; further: potency means the concentration at half of the fitted maximal effect
# Acetylcholinesterase (Homo sapiens), sequence (P22303 whole entry, looked up): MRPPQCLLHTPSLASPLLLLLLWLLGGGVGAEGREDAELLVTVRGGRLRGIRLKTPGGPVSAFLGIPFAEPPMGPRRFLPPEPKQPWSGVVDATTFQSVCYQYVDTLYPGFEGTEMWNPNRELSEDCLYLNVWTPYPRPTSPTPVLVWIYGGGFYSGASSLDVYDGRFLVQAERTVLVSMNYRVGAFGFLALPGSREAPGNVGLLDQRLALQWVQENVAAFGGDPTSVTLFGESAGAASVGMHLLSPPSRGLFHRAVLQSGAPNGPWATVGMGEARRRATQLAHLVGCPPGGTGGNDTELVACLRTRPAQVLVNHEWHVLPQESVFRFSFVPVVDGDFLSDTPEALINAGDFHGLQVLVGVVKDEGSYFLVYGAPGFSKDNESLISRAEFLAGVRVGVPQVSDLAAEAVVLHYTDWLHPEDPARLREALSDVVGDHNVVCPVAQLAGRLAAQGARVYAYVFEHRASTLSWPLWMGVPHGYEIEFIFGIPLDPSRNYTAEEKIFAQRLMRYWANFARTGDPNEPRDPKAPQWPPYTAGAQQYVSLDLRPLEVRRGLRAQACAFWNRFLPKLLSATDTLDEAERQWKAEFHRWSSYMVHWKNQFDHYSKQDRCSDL
# How it was run: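 SH-SY5Y cells; cpd 30 min 37 C; + DTNB/acetylthiocholine, 90 min 37 C; colorimetric thiocholine read; qHTS.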
# [2] = target: Acetylcholinesterase (Homo sapiens) (UniProt P22303); experiment: Acetylcholinesterase (AChE) small molecule antagonists: enzyme-based qHTS assay (AID 1347397); conditions: Potency: AChE enzyme activity inhibition; outcome: AChE enzyme activity inhibition; series mostly up to 115 µM; further: nearly all actives have a fitted effect of over 55% in size; further: potency means the concentration at half of the fitted maximal effect
# How it was run: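 rhAChE 50 mU/mL (dispensed) + cpd or DMSO, 30 min RT; add DTNB/acetylthiocholine cocktail, 10 min RT; colorimetric thiocholine readout. qHTS, 1536-well format.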
# [3] = target: Acetylcholinesterase (Homo sapiens) (UniProt P22303); experiment: Acetylcholinesterase (AChE) small molecule antagonists: fluorescence cell-based qHTS assay (AID 1347398); conditions: SH-SY5Y cells; Potency: AChE activity; outcome: AChE activity; series mostly up to 115 µM; further: nearly all actives have a fitted effect of over 50% in size; further: potency means the concentration at half of the fitted maximal effect
# How it was run: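 Read-out is Thiolite Green fluorescence at Ex/Em = 490/520 nm, formed by reaction with thiocholine released when cellular AChE in SH-SY5Y cells hydrolyzes acetylthiocholine. Compounds were preincubated 30 min at 37 C before substrate.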
# [4] = target: Acetylcholinesterase (Homo sapiens) (UniProt P22303); experiment: Acetylcholinesterase (AChE) small molecule antagonists: enzyme-based qHTS assay with human liver microsomes (AID 1347399); conditions: Potency: qHTS inhibition; outcome: qHTS inhibition; series mostly up to 115 µM; further: nearly all actives have a fitted effect of over 60% in size
# How it was run: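 Recombinant human AChE (50 mU/mL in the enzyme mix) and human liver microsomes (0.25 mg/mL final) were preincubated with compound and NADPH (0.25 mg/mL final) for 30 min at 37 C. Acetylthiocholine/DTNB was then added; thiocholine was read colorimetrically after 10 min at room temperature.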
SMILES,Potency [1],Potency [2],Potency [3],Potency [4],"activity, negative = inhibition [1]","activity change, negative = inhibition [2]","activity change, negative = inhibition [3]","activity change, negative = inhibition [4]"
OCC(CO)n1cnc(-c2ccc(F)cc2)c1-c1ccnc(Oc2ccccc2)n1,inactive,inactive,inactive,inactive,,,,
CC12CCC(C(=O)C1=O)C2(C)C (stereo unspecified),inactive,inactive,inactive,inactive,,,,
CCCCCCCCCCCCCCCCCO,,,,,0.97% [at 23.6 µM] (inactive),-1.09% [at 23.6 µM] (inactive),0.561% [at 23.8 µM] (inactive),3.32% [at 23.6 µM] (inactive)
c1ccc(CN(CC2=NCCN2)c2ccccc2)cc1,inactive,inactive,inactive,inactive,,,,
CO[C@H]1C=CO[C@@]2(C)Oc3c(C)c(O)c4c(O)c(cc(O)c4c3C2=O)NC(=O)/C(C)=C\C=C/[C@H](C)[C@H](O)[C@@H](C)[C@@H](O)[C@@H](C)[C@H](OC(C)=O)[C@@H]1C,inactive,inactive,inactive,inactive,,,,
C=C[Si](C)(C)O[Si](C)(C)C=C,inactive,inactive,inactive,inactive,,,,
Cc1occc1C(=O)Nc1ccc(C(=O)N2CCC(F)(F)/C(=C\C(=O)N3CCC(N4CCCCC4)CC3)c3ccccc32)cc1,inactive,inactive,inactive,inactive,,,,
C=CCON/C(CCC)=C1\C(=O)CC(C)(C)C(C(=O)OC)=C1O,inactive,inactive,inactive,inactive,,,,
N#Cc1c(F)cccc1F,inactive,inactive,inactive,inactive,,,,
CCCC1CCOC(C)S1 (stereo unspecified),inactive,inactive,inactive,inactive,,,,
CC(C)C(=O)OCCc1ccccc1,inactive,inactive,inactive,inactive,,,,
O=C(CCOCCOCCOCCOCCC(=O)Nc1c(I)cc(I)c(C(=O)O)c1I)Nc1c(I)cc(I)c(C(=O)O)c1I,inactive,inactive,inactive,inactive,,,,
C[C@@H]1CC[C@H]2C(C)(C)[C@H]3C[C@@]12CC[C@@]3(C)O,inactive,inactive,inactive,inactive,,,,
Nc1c(Br)cc([N+](=O)[O-])cc1Br,inactive,inactive,inactive,inactive,,,,
CCOC(=O)c1nc(C(Cl)(Cl)Cl)n(-c2ccc(Cl)cc2Cl)n1,inactive,inactive,inactive,inactive,,,,
Cc1nc([N+](=O)[O-])cn1-c1ccc([N+](=O)[O-])cc1,inactive,inactive,inactive,inactive,,,,
CCCCC(CC)(CO)CO,inactive,inactive,inactive,inactive,,,,
COC(=O)CC(C)=O,inactive,inactive,inactive,inactive,,,,
CC(=O)Nc1ccc(S(=O)(=O)Cl)cc1,inactive,inactive,inactive,inactive,,,,
O=C(CC(=O)C(F)(F)F)c1ccccc1,inactive,inactive,inactive,inactive,,,,
O=Cc1ccc(F)cc1,inactive,inactive,inactive,inactive,,,,
CCCC(=O)C(=O)O,inactive,inactive,inactive,inactive,,,,
CCCCCCCOC(=O)c1ccccc1C(=O)OCCCCCCC,inactive,inactive,inactive,inactive,,,,
CN(C)CCc1c[nH]c2ccc(CS(=O)(=O)N3CCCC3)cc12,inactive,inactive,inactive,inactive,,,,
COc1ccc(-c2cc(=S)ss2)cc1,inactive,inactive,inactive,inactive,,,,
C[C@@H](O)[C@H](N)C(=O)O,,,,,2.29% [at 23.6 µM] (inactive),0.985% [at 23.6 µM] (inactive),4.69% [at 23.8 µM] (inactive),-2.85% [at 23.6 µM] (inactive)
CCCCCCCCCC(=O)N(C)C,inactive,inactive,inactive,inactive,,,,

SMILES,Potency [1],Potency [2],Potency [3],Potency [4],"activity, negative = inhibition [1]","activity change, negative = inhibition [2]","activity change, negative = inhibition [3]","activity change, negative = inhibition [4]"
CC12CC3CC(C)(C1)CC(N)(C3)C2,inactive,inactive,inactive,inactive,,,,
CO/N=C(\C(=O)N[C@@H]1C(=O)N2C(C(=O)O)=C(CSc3nc(=O)c(O)nn3C)CS[C@H]12)c1csc(N)n1,inactive,inactive,inactive,inactive,,,,
O=S1OCCO1,inactive,inactive,inactive,inactive,,,,
CCCCCCCC/C=C\CCCCCCCC(=O)OCCCC,,,,,0.807% [at 23.6 µM] (inactive),0.806% [at 23.6 µM] (inactive),-0.0934% [at 23.8 µM] (inactive),0.083% [at 23.6 µM] (inactive)
C/C=C/C=C/COC(=O)C(C)C,inactive,inactive,inactive,inactive,,,,
O=S(O)(O)=S,,,,,-0.643% [at 10.5 µM] (inactive),0.136% [at 10.5 µM] (inactive),2.89% [at 10.5 µM] (inactive),0.162% [at 10.5 µM] (inactive)
Nc1ccc2c(S(=O)(=O)O)cccc2c1S(=O)(=O)O,inactive,inactive,inactive,inactive,,,,
CC(=O)c1ccccc1N,inactive,inactive,inactive,inactive,,,,
CC1(C)CCC(C)(C)c2cc(C(=O)Nc3ccc(C(=O)O)cc3)ccc21,inactive,inactive,inactive,inactive,,,,
C=CCOc1nc(OCC=C)nc(OCC=C)n1,inactive,inactive,inactive,inactive,,,,
CC(C)SCc1ccco1,inactive,inactive,inactive,inactive,,,,
CCCCCCCCCCCCCC=O,,,,,1.02% [at 10.5 µM] (inactive),0.138% [at 10.5 µM] (inactive),1.81% [at 10.5 µM] (inactive),-0.486% [at 10.5 µM] (inactive)
CCCCCCC(C)Nc1ccc(Nc2ccccc2)cc1 (stereo unspecified),inactive,inactive,inactive,inactive,,,,
Cc1ccc2c(c1[N+](=O)[O-])C(=O)c1ccccc1C2=O,781 nM (active),1390 nM (active),392 nM (active),inactive,,,,
CC1CCCO1 (stereo unspecified),inactive,inactive,inactive,inactive,,,,
N#CCN(CC#N)CCN(CC#N)CC#N,inactive,inactive,inactive,inactive,,,,
Cc1ccc(N)nc1,inactive,inactive,inactive,inactive,,,,
Cc1c(C)c2c(c(C)c1OC(=O)CCC(=O)O)CC[C@@](C)(CCC[C@H](C)CCC[C@H](C)CCCC(C)C)O2,inactive,inactive,inactive,inactive,,,,
C[C@@H](O)[C@H]1C(=O)N2C(C(=O)O)=C([C@H]3CCCO3)S[C@H]12,inactive,inactive,inactive,inactive,,,,
Cc1cc(S(=O)(=O)O)ccc1N=Nc1c(O)ccc2ccccc12,inactive,inactive,inactive,inactive,,,,
CCCCC(CC)CNCC(CC)CCCC (stereo unspecified),inactive,inactive,inactive,inactive,,,,
O=c1c(-c2ccccc2)c1-c1ccccc1,inactive,inactive,inactive,inactive,,,,
CN(C)c1ccc(N=Nc2ccccc2C(=O)O)cc1,inactive,inactive,inactive,inactive,,,,
CCCCCCCCCC(C)C=O (stereo unspecified),inactive,inactive,inactive,inactive,,,,
CCO[Si](C)(OCC)OCC,inactive,inactive,inactive,inactive,,,,
CC(C)CCCO,inactive,inactive,inactive,inactive,,,,
O=C(O)c1cc(Cl)cc([N+](=O)[O-])c1Cl,inactive,inactive,inactive,inactive,,,,

SMILES,Potency [1],Potency [2],Potency [3],Potency [4],"activity, negative = inhibition [1]","activity change, negative = inhibition [2]","activity change, negative = inhibition [3]","activity change, negative = inhibition [4]"
CCCCCCCCCCCl,inactive,inactive,inactive,inactive,,,,
COC(=O)C1=C(C)NC(COC(N)=O)=C(C(=O)OC(C)C)C1c1cccc(Cl)c1Cl (stereo unspecified),inactive,inactive,inactive,inactive,,,,
O=C(O)COCC(=O)O,inactive,inactive,inactive,inactive,,,,
CCCCOCCOC(=O)CCCCCCCCC(=O)OCCOCCCC,inactive,inactive,inactive,inactive,,,,
Cc1c(C(=O)NCCO)[n+](=O)c2ccccc2n1[O-],inactive,inactive,inactive,inactive,,,,
O=c1cc(-c2ccccc2)oc2ccc3ccccc3c12,inactive,inactive,inactive,inactive,,,,
CC(CC(=O)Cl)CC(C)(C)C (stereo unspecified),inactive,inactive,inactive,inactive,,,,
Nc1ccc(F)cc1F,inactive,inactive,inactive,inactive,,,,
N#CCCCC(C#N)CCC#N (stereo unspecified),inactive,inactive,inactive,inactive,,,,
COC(=O)C(C)(C)C,inactive,inactive,inactive,inactive,,,,
CCC(CC)CO,inactive,inactive,inactive,inactive,,,,
CCCCC1CCCCC(=O)O1 (stereo unspecified),inactive,inactive,inactive,inactive,,,,
CCc1ccc(C=O)cc1,inactive,inactive,inactive,inactive,,,,
NC(=O)c1ccccc1,inactive,inactive,inactive,inactive,,,,
Cc1onc(-c2c(Cl)cccc2Cl)c1C(=O)N[C@@H]1C(=O)N2[C@@H]1SC(C)(C)[C@@H]2C(=O)O,inactive,inactive,inactive,inactive,,,,
CC(C)(C)c1cc(CCC(=O)OCCSCCOC(=O)CCc2cc(C(C)(C)C)c(O)c(C(C)(C)C)c2)cc(C(C)(C)C)c1O,inactive,inactive,inactive,inactive,,,,
COc1cccc(OC)c1C(=O)O,inactive,inactive,inactive,inactive,,,,
[O-][n+]1ccc(Cl)cc1,inactive,inactive,inactive,inactive,,,,
BrC/C=C/CBr,,,,,1.18% [at 23.6 µM] (inactive),2.59% [at 23.6 µM] (inactive),7.15% [at 23.8 µM] (inactive),-2.1% [at 23.6 µM] (inactive)
CN(Cc1ccc(C(C)(C)C)cc1)Cc1cccc2ccccc12,inactive,inactive,inactive,inactive,,,,
O=C1NC(=O)c2cc([N+](=O)[O-])ccc21,inactive,inactive,inactive,inactive,,,,
CC(C)(C)CC(C)(C)c1ccc(OCCO)cc1,inactive,inactive,inactive,inactive,,,,
CCOc1ccccc1OCC,inactive,inactive,inactive,inactive,,,,
CC1(C)O[C@@H]2C[C@H]3[C@@H]4CCC5=CC(=O)CC[C@]5(C)[C@@]4(F)[C@@H](O)C[C@]3(C)[C@]2(C(=O)CCl)O1,inactive,inactive,inactive,inactive,,,,
CC1CCc2nccnc21 (stereo unspecified),inactive,inactive,inactive,inactive,,,,
